Screening data: PubChem, National Center for Advancing Translational Sciences (NCATS)
HP1b chromo inh – blocks HP1-beta chromodomain binding to methylated histone tails. P83916. 390,000 tested, 0.56% active. AlphaScreen HP1-beta / biotin-H3K9me3 peptide binding. Potency, µM (titrated, usually from 114 µM), usual class: inhibitors; note: nearly all actives have a fitted effect of over 70% in size
Target sequence (P83916 whole entry, looked up): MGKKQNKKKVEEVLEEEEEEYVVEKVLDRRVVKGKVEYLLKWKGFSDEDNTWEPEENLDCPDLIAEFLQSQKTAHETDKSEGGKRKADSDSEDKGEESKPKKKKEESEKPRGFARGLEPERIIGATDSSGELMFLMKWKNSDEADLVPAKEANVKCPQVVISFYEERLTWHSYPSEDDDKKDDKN
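HP1-beta protein (50 nM final) preincubated 30 min at room temperature with biotinylated H3(1-18)K9me3 peptide (50 nM) in PBS pH 7.4, 0.01% Tween-20, then compound added for 30 min. AlphaScreen streptavidin donor/nickel chelate acceptor beads (10 ug/mL final), 30 min dark, luminescence read.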
BAZ2B block – inhibitors of human BAZ2B bromodomain; 360,000 tested, 4.4% active; Q9UIF8; AlphaScreen BAZ2B-H3K14Ac peptide displacement; Potency, µM (doses to about 114 µM), usual class: inhibitors; AID 504333; note: nearly all actives have a fitted effect of over 60% in size
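In this displacement format the biotinylated H3(5-23) peptide acetylated at Lys14 serves as ligand at 50 nM, with BAZ2B at 50 nM in PBS pH 7.4 containing 0.01% Tween-20. Donor and acceptor beads are 10 ug/mL final.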
ALOX12 inh – ALOX12 (human) lipoxygenase inhibition; P18054; purified 12hLO, xylenol orange hydroperoxide absorbance; Potency, µM (top dose mostly 108 µM), most hits filed as inhibitors; 580,000 tested, 1.1% active
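Purified human 12hLO (150 nM final) in 25 mM Hepes, 0.01% Triton X-100, pH 7.0 was preincubated 15 min at room temperature with compound. Then 40 uM arachidonic acid was added, 30 min. Hydroperoxide was read by Fe-XO absorbance ratio 573/405 nm.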
PLK1 PBD inh – blocks phosphopeptide binding to human PLK1 polo-box domain | Plk1 PBD binding of FITC phosphopeptide, fluorescence polarization | 360,000 tested, 2.8% active | Potency, µM, actives largely listed as inhibitors | P53350 | AID 720504; note: series mostly up to about 57 µM; nearly all actives have a fitted effect of over 65% in size
G9a inh – inhibitors of human histone lysine methyltransferase G9a. Potency, µM (highest dose often 102 µM), actives largely listed as inhibitors. G9a H3K9 monomethylation, AlphaScreen, 2 h. 350,000 tested, 8.8% active; note: nearly all actives have a fitted effect of over 75% in size
Target sequence (Q96KQ7 913-1193 limits assumed): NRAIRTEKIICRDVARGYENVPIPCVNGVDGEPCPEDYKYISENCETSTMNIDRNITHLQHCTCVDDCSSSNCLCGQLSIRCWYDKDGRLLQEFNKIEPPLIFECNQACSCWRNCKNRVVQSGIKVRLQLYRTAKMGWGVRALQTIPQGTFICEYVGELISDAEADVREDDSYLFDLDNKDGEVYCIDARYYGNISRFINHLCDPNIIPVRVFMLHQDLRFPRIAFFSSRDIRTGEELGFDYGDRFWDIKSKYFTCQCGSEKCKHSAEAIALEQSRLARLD
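Quantitative HTS format: methyltransferase activity on a biotin-tagged H3K9 peptide is measured by AlphaScreen, using a rabbit anti-monomethyl-H3K9 antibody with streptavidin donor and anti-IgG acceptor beads. Final levels are 20 nM enzyme, 500 nM peptide, 20 uM SAM; 2 h RT.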
JMJD2A Tudor inh – inhibitors of human JMJD2A Tudor domain; AID 504339; Potency, µM (titrated, usually from 114 µM), usual class: inhibitors; O75164; 390,000 tested, 4.4% active; AlphaScreen JMJD2A-Tudor / H3K4me3 peptide binding; note: nearly all actives have a fitted effect of over 50% in size
Hits are given with their value; n = inactive; u = inconclusive; x = no result shown; [ ] = remark or other dose. Rows were chosen to be rich in hits. Some 9% of all compounds tested hit in one or more screens of this group. Calls come from the whole dose curve; as a rule, active = well fitted curve in the direction sought with a large enough effect; inconclusive = small, poorly fitted or top-dose-only effect, or another doubt; inactive = no such curve, though single readings can be large; an effect the other way counts as inactive or inconclusive.

SMILES | HP1b chromo inh | BAZ2B block | ALOX12 inh | PLK1 PBD inh | G9a inh | JMJD2A Tudor inh
NS(=O)(=O)c1ccc(O)c(NC(=O)c2ccc([N+](=O)[O-])o2)c1 | 45µM | n | n | 4.2µM | u | 50µM
COc1cc(CN2CCC(Cc3ccccc3)CC2)cc(OC)c1OC | u | 79µM | u | n | x | 25µM
Cc1ccnc2nc(C(=O)NC3=NCCS3)nn12 | n | n | u | n | n | n
COc1ccc(NC(=O)c2c(OC)cc(=O)n3c2CCCC3)c(C)c1 | x | x | n | x | x | x
COc1cccc(C2c3cc4c(cc3OC(N3CCOCC3)C2C)OCO4)c1O (stereo not drawn) | u | x | 31.6µM | n | x | 39.8µM
COc1ccc(CCC(C)=O)cc1 | x | x | n[22.9 µM] | x | x | x
COc1ccc(/C=N/Nc2nc3ccccc3o2)cc1O | n | n | n | n | 40µM | n
Cc1cc(C)c2c(N)c(C(=O)NN)sc2n1 | n | n | n | n | n | n[11.4 µM]
COc1ccccc1CNC(=O)CSC(=S)N1CCCC1 | n | n | n | u | 11µM | n
O=C(Nc1ccc([N+](=O)[O-])cn1)c1cc(-c2cccc(Br)c2)nc2ccccc12 | n | n | n | n | u | n
COc1cc(/C=C2/C(C)=C(C#N)c3nc(N)c(C#N)c(C)c32)ccc1OCC(=O)O | n | 44.7µM | u | 23.8µM | x | n[11.4 µM]
COc1cc(CNCc2ccc(C(=O)O)cc2)ccc1OCc1ccc(F)cc1 | n | n | n | n | n | n
c1ccc2c(c1)nc1n2C2(N3CCOCC3)CCCC2C1N1CCOCC1 (stereo not drawn) | n | n | n | n | u | n
CN(C)CCOC1c2ccccc2CCc2ccc3ccccc3c21 (stereo not drawn) | u | x | n | n | x | 32µM
O=C(COC(=O)c1ccc(NS(=O)(=O)c2cccs2)cc1)NCC1CCCO1 (stereo not drawn) | n | n | n | n | n | n
CCOc1ccc(NS(=O)(=O)c2cc(-c3cnc(C)o3)ccc2C)cc1 | x | x | n | x | x | x
Cc1nn(Cc2ccc(C(=O)Nc3ccccc3F)cc2)c(C)c1Cl | n | n | n | n | 45µM | n
Cc1nc(SCC(=O)Nc2cccnc2Cl)nc(C)c1C | n | n | n | n | 39.8µM | n
O=C(Nc1ccc(F)cc1F)c1noc2c1CCC2 | u | 56.2µM | x | u | u | 79.4µM
CCOC(=O)CS(=O)(=O)c1nc(-c2ccc(F)cc2)cc(C(F)(F)F)n1 | n | n | n | 5.3µM | u | n
O=C(NCc1ccco1)c1cc2nc(-c3cccs3)cc(C(F)(F)F)n2n1 | n | n | u | n | u | n
O=C(c1cccc([N+](=O)[O-])c1)N1CCN(S(=O)(=O)N2CCCCC2)CC1 | n | n | n | n | n | n
CCN1CCN(CCOc2ccc3c(=O)c(-c4ccc(Cl)cc4)coc3c2)CC1 | x | x | 18µM | x | x | x
COc1ccc(C(=O)NC(=S)NC2CCSC2=O)cc1 (stereo not drawn) | n | n | n | n | 10µM | n
NC(=O)c1c(N)sc2c1CCC2 | n | n | n | u | x | n
SMILES | HP1b chromo inh | BAZ2B block | ALOX12 inh | PLK1 PBD inh | G9a inh | JMJD2A Tudor inh
CCN(CC)S(=O)(=O)c1ccc(/C=C/C(=O)OCC#N)cc1 | n | x | n | n | n | n
Clc1ccccc1-c1noc(-c2ccco2)n1 | x | x | n | x | x | x
COc1ccc(OCCC(=O)NCCN2CCOCC2)cc1 | n | n | n | n | 56µM | n
CCc1nc(NCc2cccnc2)c2oc3ccccc3c2n1 | n | n | u | n | 50µM | n
Cc1[nH]c(C)c(S(=O)(=O)N2CCN(c3ccccc3)CC2)c1C(=O)N1CCCC1 | n | n | n | n | 45µM | n
CCOc1ccccc1/C=N/n1c(C)nc2ccccc2c1=O | n | n | n | n | n[2.33 µM] | n
CCOC(=O)c1c(NC(=O)CSc2ncn[nH]2)sc(C(=O)NC)c1C | n | n | n | n | x | n
Nc1cccc(N2C(=O)c3cccc4c(N)ccc(c34)C2=O)c1 | n | n | n | 11µM | n | n
O=S(=O)(N/N=C\c1c(F)cccc1Cl)c1ccc(Cl)cc1 | n | n | n | 15µM | n | n
CCOC(=O)Nc1ccc2c(CN3C(=O)NC(CC)(CC)C3=O)cc(=O)oc2c1 | n | n | n | n | n | n
c1csc(C2Nc3cccc4cccc(c34)N2)c1 | u | u | u | 30µM | u | n
CCCNC(=S)N1CCN(C(c2ccccc2)c2ccccc2)CC1 | n | n | n | n | n | n
COC(=O)c1ccccc1NC(=O)CCS(=O)(=O)c1ccc(Br)cc1 | 3.2µM | 2µM | n | 12µM | 2.2µM | 4µM
COc1ccc(-c2cc(C(=O)N3CCN(c4ncccn4)CC3)c3ccccc3n2)cc1 | n | n | n | n | n[12.7 µM] | n
Oc1ccc(Nc2nc(-c3ccc(F)cc3F)cs2)cc1 | x | x | 7.94µM | x | x | x
O=C(O)c1cc(N=Nc2ccc(O)c(C(=O)O)c2)ccc1O | x | x | x | x | n[12.7 µM] | x
Nc1ccn([C@@H]2O[C@H](C(=O)Nc3ccc(Oc4ccccc4)nc3)[C@@H](O)[C@H]2O)c(=O)n1 | x | x | u | n | x | x
Clc1ccc(OCCn2cnc3ccccc32)cc1 | n | n | n | 3µM | n | u
O=S(=O)(O)c1ccc2c(N=Nc3ccc(S(=O)(=O)O)c4ccccc34)c(O)c(S(=O)(=O)O)cc2c1 | x | x | x | x | 28µM | x
CCN(CC)N=Nc1[nH]nc2nc(C)cc(C)c12 | n | n | n | 8.4µM | x | n[11.4 µM]
COc1ccccc1CNc1cccc(C)n1 | x | x | n | n | x | x
COc1cccc(CC(=O)N[C@@H]2CCC[C@@H](C(=O)NC3CC3)CC(=O)N(C)C2)c1 | x | x | n | x | x | x
Cc1ccc(NC(=O)COc2ccc(S(=O)(=O)N3CCOCC3)cc2)cc1 | n | n | n | n | n[0.0925 µM] | n
CC(C)(C)c1cc[n+](-c2[nH]c(=O)sc2/C=N/NC(=O)c2ccccc2[O-])cc1 | n | n | n | u | 79.4µM | n
CCOC(=O)C(=CNc1cc(C)nn1-c1ccccc1)C(=O)OCC | n | n | n | n | n | n
CCN1C(=O)c2ccccc2S(=O)(=O)c2ccc(C(=O)NCc3ccc(F)cc3)cc21 | n | n | n | x | n | n
